Values joined by “and” are separate entries in the source; they are usually repeats but may differ in a detail not shown here. Equal values may be shown once.
Tested on: Plasmodium falciparum
Assay: GSK_TCMDC: Inhibition of Plasmodium falciparum 3D7 in whole red blood cells, using parasite LDH activity as an index of growth. Test compounds present at 2uM
Format: functional

| Structure (SMILES) | Inhibition [%] |
| --- | --- |
| COC(=O)c1ccc(CC(C)NCC(O)c2cccc(C(F)(F)F)c2)cc1F.Cl (stereo unspecified) | 82 |
| Cc1cc(NC(=O)[C@@H](Nc2ccc(C#N)c3ccccc23)C2CCCCC2)ccc1F.O=C(O)C(F)(F)F | 95 |
| O=C(/C=C/c1ccc2ccccc2c1)NC1CCC(CN2CCC(c3c[nH]c4ccccc34)CC2)CC1 (stereo unspecified) | 100 |

Tested on: Plasmodium falciparum
Assay: GSK_TCMDC: Inhibition of Plasmodium falciparum Dd2 in whole red blood cells, using parasite LDH activity as an index of growth. Test compounds present at 2uM
Format: functional

| Structure (SMILES) | Inhibition |
| --- | --- |
| N#Cc1ccc(N(CC(=O)NCCc2ccccc2)CC2CC2)c2ccccc12.O=C(O)C(F)(F)F | 48% |
| CN(c1cc(NC(=O)c2ccc(F)cc2)ccn1)C1CCN(Cc2cccc(O)c2)CC1.O=C(O)C(F)(F)F | 82% |
| CCCc1ccc2c(c1O)CCC(N(CCC)CCC)C2.Cl (stereo unspecified) | 23% |
| CNCCCCCCOc1ccc(CC(C)NCC(O)c2cccc(C(F)(F)F)c2)cc1.Cl (stereo unspecified) | 79% |
| CC(Cc1ccc(Oc2ccc(Cl)cc2)cc1)NCC(O)c1cccc(Cl)c1 (stereo unspecified) | 98% |
| CCOc1ccc2nccc([C@@H](O)[C@@H]3C[C@@H]4CCN3C[C@@H]4CC)c2c1 [ETHYLHYDROCUPREINE] | 51% |
| CCCCCCCN1C2CCC1CC(CCOc1ccnc3ccc(OC)cc13)C2 (stereo unspecified) | 88% |
| COC(=O)c1ccc(CC(C)NCC(O)c2cccc(C(F)(F)F)c2)cc1 (stereo unspecified) | 73% and 87% |
| O=C(/C=C/c1ccc(Cl)c(Cl)c1)N1CCC(CN2CCC(c3c[nH]c4ccc(O)cc34)CC2)CC1 | 100% |
| O=C(C=Cc1ccc(-c2ccccc2)cc1)NC1CCC(CN2CCC(c3c[nH]c4ccccc34)CC2)CC1 (stereo unspecified) | 85% and 98% |
| CC[C@H]1CN2CC[C@@H]1C[C@H]2[C@H](O)c1cc(N2CCC(CO)CC2)nc2ccc(OC)cc12 | 99% |
| COC(=O)/C=C/c1ccc(CC(C)NCC(O)c2cccc(Cl)c2)cc1 (stereo unspecified) | 73% |
| CN(C)c1cccc(CN2CC=C(c3c[nH]c4ccc(Cl)cc34)CC2)c1 | 87% |
| C1=C(c2c[nH]c3ccccc23)CCN(Cc2ccccc2)C1 | 80% |
| CC(Cc1ccc(SC(C)C)cc1)NCC(O)c1cccc(Cl)c1.Cl (stereo unspecified) | 97% |
| COCCNCc1cccc(-c2cccc(CN(C(=O)Nc3ccccc3)C3CCN(Cc4ccccc4)CC3)c2)c1.O=C(O)C(F)(F)F | 65% |
| CC[C@H]1CN2CC[C@H]1C[C@H]2[C@H](O)c1cc(-c2ccc(F)cc2C)nc2ccc(OC)cc12.Cl | 100% |
| Cc1ccc(CC(C)(C)NCC(O)c2cccc(C(F)(F)F)c2)cc1.O=C(O)/C=C/C(=O)O (stereo unspecified) | 92% |
| Cc1[nH]c2cc(Cl)ccc2c1C1=CCN(CCCCC2(C)C(=O)Nc3ccccc32)CC1 (stereo unspecified) | 90% |

| Structure (SMILES) | Inhibition |
| --- | --- |
| CC[C@H]1CN2CC[C@H]1C[C@H]2[C@H](OC(=O)c1ccccc1)c1cc(C#N)nc2ccc(OC)cc12 | 49% |
| COc1cccc(CCNC(C)Cc2ccc(OCCCCOc3ccccc3)cc2)c1 (stereo unspecified) | 90% |
| O=C(CCCCCc1ccccc1)NC1CCC(CN2CCC(c3c[nH]c4ccccc34)CC2)CC1 (stereo unspecified) | 5% |
| Cc1[nH]c2ccc(NS(C)(=O)=O)cc2c1C1CCN(CC2CCN(C(=O)/C=C/c3ccc(Cl)c(Cl)c3)CC2)CC1 | 83% |
| COc1ccc2nc(-c3ccc(F)cc3)cc([C@@H](O)[C@@H]3C[C@@H]4CCN3CC4C=NO)c2c1 (stereo partly specified) | 94% |
| CC[C@H]1CN2CC[C@H]1C[C@H]2[C@H](O)c1cc(-c2ccc(SC)cc2)nc2ccc(OC)cc12.Cl | 99% |
| Br.COC(=O)c1ccc(CC(C)NCC(O)c2cccc(SC(F)(F)F)c2)cc1 (stereo unspecified) | 72% |
| Oc1cccc(C2CCCN(Cc3cccc4cc[nH]c34)C2)c1 (stereo unspecified) | 82% |
| COc1ccc2[nH]cc(C3=CCN(Cc4ccccc4)CC3)c2c1 | 84% |
| O=C(Cc1c(-c2ccccc2)[nH]c2ccccc12)NC1CCC(CN2CCC(c3c[nH]c4ccccc34)CC2)CC1 (stereo unspecified) | 75% |
| CC[C@H]1CN2CC[C@@H]1C[C@H]2[C@H](O)c1cc(N2CCC(O)CC2)nc2ccc(OC)cc12 | 92% |
| O=C(Cc1cc(=O)oc2cc(O)ccc12)NC1CCC(CN2CCC(c3c[nH]c4ccccc34)CC2)CC1 (stereo unspecified) | 0% |
| Cc1cc(NC(=O)[C@H](CC(C)C)Nc2ccc(C#N)c3ccccc23)ccc1F.O=C(O)C(F)(F)F | 88% |
| CCOc1ccc(-c2nc3cc(-c4nc5cc(N6CCN(C)CC6)ccc5[nH]4)ccc3[nH]2)cc1.Cl.O | 99% |
| CN1C(=O)[C@H](NC(=O)[C@@H](Cc2ccccc2)NC(=S)Nc2ccccc2)N=C(c2ccccc2)c2ccccc21 | 23% |
| CC(=O)Nc1ccc(OCCN(CC(C)(C)C)c2ccc(C#N)c(C(F)(F)F)c2)c(Cl)c1 | 93% |
| COC(=O)c1ccc(CC(C)NCC(O)c2cccc(C(F)(F)F)c2)cc1F.Cl (stereo unspecified) | 47% |
| Cc1cc(NC(=O)[C@@H](Nc2ccc(C#N)c3ccccc23)C2CCCCC2)ccc1F.O=C(O)C(F)(F)F | 83% |
| O=C(/C=C/c1ccc2ccccc2c1)NC1CCC(CN2CCC(c3c[nH]c4ccccc34)CC2)CC1 (stereo unspecified) | 88% |
